Methyltransferases = Primary Screen for Target Class Profiling of Small Molecule Inhibitors of Methyltransferases | calls only at 40 µM | hit rate 3.9% among 25,000 | purified enzyme, MTase-Glo SAH luminescence; hits give low values; call rule not given here
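Each enzyme was reacted with SAM and its substrate, with compounds tested once at 40 uM; SAH formed was read by MTase-Glo luminescence.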
MTase-Glo ctr = counter-screen for methyltransferase inhibitors: coupling enzymes without methyltransferase | shares compounds with Methyltransferases | MTase-Glo coupled enzymes, SAH conversion luminescence, no MTase | Potency, µM (doses to about 57.3 µM), hits mostly inhibitors | hit rate 6% among 180 | AID 1745851; active = well fitted inhibition curve with a large enough effect
Large screens that a line does not name were inactive (follow-up assays come after a bar, where shown). The full list was thinned out, with hits kept by preference.

CCCn1c(=O)c2ccc(Cl)cc2n2c(=O)n(Cc3ccccc3Cl)nc12	none
CC(C)CCNC(=O)CCc1nnc2n(Cc3ccc(F)cc3)c(=O)c3ccccc3n12	none
Cc1ccc(C)c(C(=O)Cn2nc3n(C(C)C)c(=O)c4ccc(C(=O)NC5CCCCC5)cc4n3c2=O)c1	none
NC(Cc1cccc(-c2ccccc2CP(=O)(O)O)c1)C(=O)O (stereo unspecified)	none
CCN1c2cc(C(=O)NCCc3ccccc3)ccc2C(=O)N2CCCCC21 (stereo unspecified)	none
CC(C)CCNC(=O)C1(C)Cn2nc(C(=O)N3CCN(C4CCCCC4)CC3)cc2C(=O)N1C (stereo unspecified)	none
Cc1cccc(C)c1NS(=O)(=O)c1ccc2[nH]c3c(c2c1)CCCC3	none
O=C(CSc1nnc2n(Cc3ccc(F)cc3)c(=O)c3ccccc3n12)Nc1ccc(F)cc1	none
CC1(C)CC[C@]2(C(=O)O)CC[C@]3(C)C(=CCC4[C@@]5(C)C[C@@H](O)[C@H](O)[C@@](C)(CO)C5[C@H](O)C[C@]43C)[C@@H]2C1 (stereo partly specified)	none
CN(C)CCOCC1(C)COc2ccc(C(=O)Nc3ccc4[nH]ccc4c3)cc2N1 (stereo unspecified)	Methyltransferases active | MTase-Glo ctr inactive
COCc1nc2nc(-c3ccccc3)c(-c3ccc(O)c(F)c3)cc2n1C	Methyltransferases active | MTase-Glo ctr inactive
CCOC(=O)c1cc2n(n1)CC(C)(C(=O)NC1CCCC1)N(c1ccc(OCC)cc1)C2=O (stereo unspecified)	none
CCCCNC(=O)c1cccc(-c2cc(N3CCN(C)CC3)nc(N)n2)c1	Methyltransferases active | MTase-Glo ctr inactive
CCOc1ccc(C2c3cccn3-c3sc4c(c3CN2C(=O)Nc2ccccc2F)CCCC4)cc1 (stereo unspecified)	none
Cc1ccc(NC(=O)CSc2nnc3n(Cc4ccc(F)cc4)c(=O)c4ccccc4n23)cc1C	none
Cc1cc(C)c(CNC(=O)c2cc(-c3cnn(C)c3C)cc3c2OCCN3C)c(=O)[nH]1	Methyltransferases active | MTase-Glo ctr inactive
CCOC(=O)c1cc2n(n1)CC(C)(C(=O)NC1CCCC1)N(c1cc(Cl)ccc1OC)C2=O (stereo unspecified)	none
COc1ccc(-c2cc3nc4c(c(=O)n3[nH]2)CN(C(=O)CN(C)S(=O)(=O)c2cnc[nH]2)CC4)cc1	Methyltransferases active | MTase-Glo ctr inactive
CCOc1ccc(CN2C(=O)c3nc4ccccc4n3CC2(C)C(=O)NC2CCC(C)CC2)cc1 (stereo unspecified)	none
CC1(C(=O)NC2CCCCCCC2)Cn2c(cc3sccc32)C(=O)N1Cc1ccccc1 (stereo unspecified)	none
CCNc1nccc(N2CCC(CC(=O)NCC(C)C)CC2)n1	Methyltransferases active | MTase-Glo ctr inactive
O=C(CN1C(=O)C2(CCCCC2)C1c1ccccc1)NCCc1c[nH]c2ccccc12 (stereo unspecified)	none
Cc1ccc(Cn2c(=O)c3ccc(C(=O)NC4CCCC4)cc3n3c(=O)n(C)nc23)cc1	none
COc1ccccc1CN1C(=O)c2cc(-c3ccco3)nn2CC1(C)C(=O)NC1CCCCCC1 (stereo unspecified)	none
Cc1cc2[nH]c(=O)[nH]c2cc1S(=O)(=O)Nc1cccc(F)c1	none
Cc1noc(C)c1-c1cnc(Nc2ccncc2)c2c1CCO2	Methyltransferases active | MTase-Glo ctr inactive
CCCCN(CC)CCN1C(=O)c2cc3sc(CC)cc3n2CC1(C)C(=O)NC1CCCCC1 (stereo unspecified)	none
O=C1Nc2ccccc2C12CN([S+](=O)([O-])c1ccccc1)C2	none
c1ccc(Cn2cc(CN3CCN(c4ccncc4)CC3)c(-c3cc4ccccc4o3)n2)cc1	Methyltransferases active | MTase-Glo ctr inactive
CN1CCN(CCCN2C(=O)c3ccc(-c4ccco4)n3CC2(C)C(=O)NC2CCCC2)CC1 (stereo unspecified)	none
Cc1ccc(-c2nnn3c2nc(NCCc2c[nH]c4ccccc24)c2ccccc23)cc1	none
OC1(Cn2ccnc2)CCN(Cc2ccccc2Cn2cccn2)CC1	Methyltransferases active | MTase-Glo ctr inactive
CCOC(=O)c1cc2n(n1)CC(C)(C(=O)NC1CCCC1)N(c1cccc(F)c1)C2=O (stereo unspecified)	none
CCN1CCC(n2cc(CNc3cc(Cl)c4ncc(C#N)c(Nc5ccc(F)c(Cl)c5)c4c3)nn2)CC1	Methyltransferases active
COC(=O)c1cc2n(n1)CC(C)(C(=O)NC1CCCCC1)N(Cc1ccccc1OC)C2=O (stereo unspecified)	none
CCOc1ccc(-c2cc3n(n2)CC(C)(C(=O)NC2CCCCC2)N(c2ccccc2C)C3=O)cc1 (stereo unspecified)	none
Cc1noc(C)c1-c1nccc2c(=O)cc(-c3ccccn3)oc12	none
Cc1ccc(N2C(=O)c3cc4ccccc4n3CC2(C)C(=O)NCCC(C)C)c(C)c1 (stereo unspecified)	none
CC1(C(=O)NC2CCCCCC2)Cn2nc(C3CC3)cc2C(=O)N1Cc1ccccc1Cl (stereo unspecified)	none
CCCn1c(=O)c2ccccc2n2c(=O)n(Cc3ccc(Cl)cc3)nc12	none
COc1c2c(c(C)c3c1C(=O)OC3)OC1(C)CC(O)C34OC(OC)(OC3(C)C)C(O)CC4(C)C1C2 (stereo unspecified)	none
CC(=O)Nc1c2n(c3ccccc13)CC(C)(C(=O)NC1CCCCCC1)N(C1CCC(C)CC1)C2=O (stereo unspecified)	none
CCCn1cnc2c1CN(S(=O)(=O)c1ccc(F)cc1)[C@H](C(=O)OC)C2	none
CCC(C(=O)NCc1ccc(F)cc1)n1ccc2cc(S(=O)(=O)N3CCCCC3)ccc21 (stereo unspecified)	none
CCCn1cnc2cc(CNS(=O)(=O)c3ccc(F)cc3)ccc21	none
COCCNc1cc(-c2noc([C@@H]3CCCN3CC(C)C)n2)ccn1	Methyltransferases active | MTase-Glo ctr inactive
CC1(C(=O)NC2CCCCC2)Cn2c(cc3occc32)C(=O)N1Cc1cccc(F)c1 (stereo unspecified)	none
CN1C(=O)c2cc(C(=O)NCCSCc3ccco3)nn2CC1(C)C(=O)NCc1ccc(F)cc1 (stereo unspecified)	none
NC(Cc1c[nH]c2ccccc12)C(=O)O (stereo unspecified)	none
Fc1ccc(N2CCCCC2)c(NC(=S)c2ccncc2)c1	Methyltransferases active
CC1CCCC(NC(=O)C2(C)Cn3c(ccc3-c3ccco3)C(=O)N2Cc2cccnc2)C1C (stereo unspecified)	none
CC(=O)Nc1ccc(Nc2nc3c(S(=O)(=O)c4ccc(Cl)cc4)nnn3c3ccccc23)cc1	none
CCc1ccc(CN2C(=O)c3cc(C(=O)OC)nn3CC2(C)C(=O)NC2CCCCC2)cc1 (stereo unspecified)	none
O=C(CCCc1nnc2n3nc(-c4ccccc4)nc3c3ccccc3n12)NC1CCN(Cc2ccccc2)CC1	none
CC(C)OCCCn1c(=O)c2ccccc2n2c(=O)n(Cc3ccccc3Cl)nc12	none
CCCNC(=O)c1cc2n(n1)CC(C)(C(=O)NCc1ccc(C)cc1)N(C)C2=O (stereo unspecified)	none
CN1C(=O)c2cc(C(=O)NCc3ccc(F)cc3)nn2CC1(C)C(=O)NC1CCCCC1 (stereo unspecified)	none
COC(=O)c1cc2n(n1)CC(C)(C(=O)NC1CCCCCC1)N(c1ccc(C)cc1C)C2=O (stereo unspecified)	none
CN(C)CCNC(=O)c1ccnc(-c2nnc3ccc(N(C)c4ccccc4)nn23)c1	Methyltransferases active | MTase-Glo ctr inactive
CCCCNC(=O)c1cc2n(n1)CC(C)(C(=O)NC1CCCC1)N(CCC)C2=O (stereo unspecified)	none
CCc1ccc(CNC(=O)c2ccc3c(=O)nc4c(-c5ccccc5)n[nH]n4c3c2)cc1	none

Screening results (PubChem BioAssay)
